Where “and” joins values, the source holds several entries; their conditions need not be identical. Identical values can stand only once. This is part of a sample that, as a whole, favours compounds with a hit. Of some 83,000 tested, about 20% had one in any assay.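 A percent growth of 40 corresponds to 60% growth inhibition; 0 means no net growth; -100 means all cells died. Active threshold: below 10.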 Unmarked numbers belong to inactive results. Calls of active or inactive are those of the source.

In this test the test system is HL-60(TB) leukemia. Briefly: NCI-60 one-dose screen, 48 h (100 = growth as untreated, 0 = no growth, -100 = all killed). The note with it: 10 µM unless noted.
For the molecule `Nc1ccccc1NC(=O)c1ccc(CCCC(=O)Nc2ccc(C3CC3N)cc2)cc1` (centres undefined), the growth was 24.6%. To `COC(=O)C1=COC(C)C2C[n+]3ccc4c([nH]c5ccccc54)c3CC12` (centres undefined) belongs 106% and 103%.

In the case of `COc1ccc(/C=C(\C#N)c2cc(OC)c(OC)c(OC)c2)cc1`, the growth is -31.4% (active). Take `[2H]c1nc(Nc2ncc(F)c(-c3cc(F)c4nc(C)n(C(C)C)c4c3)n2)c([2H])c([2H])c1CN1CCN(C([2H])([2H])C([2H])([2H])[2H])CC1`: the growth was 34.6%. To `CCn1ccnc1C(=O)/C=C/c1ccc(CC(=O)Nc2ccc(F)cc2)cc1` belongs 27.9%; to `OC(CC(c1ccccc1)c1cccc2ccccc12)(c1ccccc1)c1ccccc1` (centres undefined), 99.1% and 101%; to `C[C@H](NC(=O)[C@@H](C)N)[C@H](Oc1ccc2c(cnn2-c2ccc(F)cc2)c1)c1ccc2c(c1)OCCO2`, 25.8%. To `Cc1nc(N)sc1-c1ccnc(Nc2ccc(N3CCOCC3)cc2)n1` belongs 43.9%.

For `O=C(CC(=O)c1ccccc1F)Nc1ccc([N+](=O)[O-])cc1`, the growth is 98.2%. The result for `CC1(C)C2CC1C1(/C=N/NC(N)=S)C(C2)C(C#N)(C#N)C1(C#N)C#N` (centres undefined) reads 13.5%; that for `CC1Cc2c(N(C)C)ncnc2N(C)c2ccc(O)cc21` (centres undefined), 81.1%; that for `c1ccc(CNc2nc(Nc3ccc(-c4nc5ccccc5[nH]4)cc3)c3cn[nH]c3n2)cc1`, -4.71% (active).

On to `O=c1cc(-c2cccnc2)oc2c1ccc1ccccc12`, for which the growth was 83.4%. To `Cc1cc(-c2ccc(NS(=O)(=O)c3ccccc3)c(C)c2)ccc1NS(=O)(=O)c1ccccc1` belongs 74.5% and 97.3%; to `CC(C)(O)C1CCCN1C(=O)c1ccccc1I` (centres undefined), 89.3%; to `O=c1c2c(c3ccccc3n1-c1ccccc1)NC(=S)NC2c1ccccc1` (centres undefined), 44.3%. For `Cc1cc(S(=O)(=O)/N=C(\N)n2nc(C)c(C)c2C)c(SCc2ccccc2)cc1Cl`, the growth is 81.9%. To `COc1ccccc1-c1c(-c2ccc(Cl)cc2)c2cc3c(cc2[nH]c1=O)OCCO3` belongs 18.3%; to `O=C1C(Cl)=C(Nc2ccc(O)cc2)C(=O)N1Cc1ccc(Cl)cc1`, 32.8%. The result for `Cc1ccc(N=C2CSc3nnc(-c4csc5c4CCCC5)n3N2)cc1` reads -25.4% (active); that for `COc1ccc(-c2ccc(C)n2-c2ccc(-c3nc4ccccc4s3)cc2)cc1`, 53.5%. The result for `CCOC(=O)c1ccc(NC(=O)c2nc(-c3cc(OC)c(OC)c(OC)c3)n(-c3ccc(Cl)cc3)n2)cc1` reads 77.3%. `O=C(NCc1ccc(Cl)cc1Cl)C1CCC(=O)N1c1cccs1` (centres undefined): the growth is 99%. The result for `O=C(Nc1ccc(-c2nc(N3CCOCC3)c3cccn3n2)cc1)Nc1cccnc1` reads 12%; that for `COc1ccc(/C(C#N)=C/c2ccccn2)cc1`, 91.8% and 78.1%. To `c1ccc(-c2nnn(-c3ccccc3)n2)cc1` belongs 88.9%; to `COc1ccc(-c2nocc2-c2cc(OC)c(OC)c(OC)c2)cc1`, -14.7% (active); to `O=C1NN(C(=O)c2ccc(Cl)cc2)C(c2ccccc2)=N/C1=C\c1ccc(F)cc1`, -3.45% (active). To `O=C(Cn1c(=O)ccn(CCCCCCCCOc2ccc(Br)cc2)c1=O)Nc1ccc(Oc2ccc(Cl)cc2)cc1` belongs 48.7%; to `CCCCOC(=O)OCc1cc(=O)c(O)co1`, 95.2%; to `COc1ccc(-c2csc(N(C(=O)N3CCN(c4cc5c(cc4F)c(=O)c(C(=O)O)cn5C4CC4)CC3)c3ccccc3)n2)cc1`, -29.6% (active). With `O=C1NC(=O)c2c1c1c3ccccc3ccc1c1[nH]c3ccc(Br)cc3c21`, the growth is 18.7%. To `COc1cc(NCCCCN=C(N)N)c2ncccc2c1` belongs 103%. To `O=C1NC(=O)C2(CCCC2C(=O)O)N1` (centres undefined) belongs 97.1%. To `Fc1ccc(Nc2nc3nonc3nc2Nc2ccc(F)cc2)cc1` belongs -17.6% (active). For the molecule `Nc1nonc1-c1nc2ccccc2n1Cc1ccc(F)cc1`, the growth was 21.5%. Turning to `O=C(Nc1ccc(C2=NCCCN2)cc1)Nc1ccc(C2=NCCCN2)cc1`, the growth is 87.4%. For `CCC(C)NC(=O)c1ccccc1C` (centres undefined), the growth was 111%.

Regarding `CC1(C)c2[nH]c3ccccc3c2C[C@]2(C)[C@H]3CC=C4[C@@H]5C[C@@](C)(C(N)=O)CC[C@]5(C)CC[C@@]4(C)[C@]3(C)CC[C@@H]12`, the growth was 55.8%.

(Values after PubChem BioAssay (NCI).)
